The source of these data is PubChem BioAssay (NCI).

This is part of a sample that, as a whole, favours compounds with a hit. Of some 79,000 tested, about 15% had one in any assay. Unmarked numbers belong to inactive results. Calls of active or inactive are those of the source. Rule as the data show it: active = growth inhibition above about 70%; inactive = the rest.

Experiment [1] can be described thus: NCI Yeast Anticancer Drug Screen. Data for the rad50 strain (AID 155).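 Also: 0% = growth of vehicle-only cultures of the same strain.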 To be noted: S. cerevisiae rad50 strain growth inhibition, stronger effect = higher value. The method, boiled down: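 Cells are treated with compound, grown, and their growth is then scored against vehicle-only cultures of the same repair-deficient yeast strain.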
Experiment [2] can be described thus: NCI Yeast Anticancer Drug Screen. Data for the mec2-1 strain (AID 157). To be noted: S. cerevisiae mec2-1 strain, stronger effect = higher value. The method, boiled down: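 mec2-1 yeast strain, carrying an alteration in DNA damage repair or cell cycle control, was exposed to compounds; growth inhibition was measured relative to vehicle-treated controls.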
Experiment [3] is described as follows: NCI Yeast Anticancer Drug Screen. Data for the sgs1 mgt1 strain (AID 161).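 Also: 0% = growth of cultures given vehicle only.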 To be noted: S. cerevisiae sgs1 mgt1 strain, stronger effect = higher value. The method, boiled down: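 Growth of a repair-deficient yeast mutant was monitored after compound treatment and expressed as inhibition relative to vehicle-treated cultures.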
Experiment [4] is described as follows: NCI Yeast Anticancer Drug Screen. Data for the cln2 rad14 strain (AID 165).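 Also: 0% = growth equal to vehicle treated cultures.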 To be noted: S. cerevisiae cln2 rad14 strain, stronger effect = higher value. The procedure, abridged:
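Yeast carrying cln2 and rad14 alterations (cell cycle control and DNA damage repair) were exposed to compounds. Growth inhibition was measured against vehicle-treated controls.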

A short description of experiment [5]: NCI Yeast Anticancer Drug Screen. Data for the bub3 strain (AID 167). As to conditions: S. cerevisiae bub3 mutant strain, stronger effect = higher value. The method, boiled down:
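Part of a panel of yeast mutants defective in DNA damage repair or cell cycle regulation. Each strain is grown with compound, and inhibition is calculated relative to solvent-treated cultures.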

The nature of experiment [6]: NCI Yeast Anticancer Drug Screen. Data for the mlh1 rad18 strain (AID 175). As to conditions: S. cerevisiae mlh1 rad18 strain growth inhibition, stronger effect = higher value. The procedure, abridged: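 Growth inhibition of the yeast strain was measured after compound exposure and expressed relative to vehicle-treated controls. The strain carries defined defects in DNA damage repair.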

Where [7] appears, read: at 5.0 µM (retest, dose inferred, filed as 0.5).
The mark [8] stands for this setting: at 50.0 µM (retest, dose inferred, filed as 5.0).

As for `CC(C)(C)c1ccc(CN2CCN(C(c3ccccc3)c3ccc(Cl)cc3)CC2)cc1` (stereo not given), the growth inhibition in experiment [1] (setting [7]) is 20%; in experiment [1] (setting [8]), 52%; in experiment [1] (at 50.0 µM), 15.7%; in experiment [2] (setting [7]), 5%; in experiment [2] (setting [8]), 17%; in experiment [2] (at 50.0 µM), 1.45%. Besides, the growth inhibition in experiment [3] (setting [7]) is 27%; in experiment [3] (setting [8]) it was 81% (active); in experiment [3] (at 50.0 µM), -10.8%; in experiment [4] (setting [7]), -4%; in experiment [4] (setting [8]) it was 21%; in experiment [4] (at 50.0 µM), -8%. The growth inhibition was 42% in experiment [5] (setting [7]); 73% (active) in experiment [5] (setting [8]); -4.4% in experiment [5] (at 50.0 µM); 35% in experiment [6] (setting [7]); 61% in experiment [6] (setting [8]); 52.5% in experiment [6] (at 50.0 µM).

For `CC(C)c1ccc(/C=C2\CSCC3=C2NC(=S)NC3c2ccc(C(C)C)cc2)cc1` (stereo not given), the growth inhibition in experiment [1] (setting [7]) is -6%; in experiment [1] (setting [8]), 83% (active); in experiment [1] (at 50.0 µM), 98.3% (active); in experiment [2] (setting [7]) it was -17%; in experiment [2] (setting [8]) it was 92% (active); in experiment [2] (at 50.0 µM), 98.7% (active). Also, the growth inhibition in experiment [3] (setting [7]) was -13%; in experiment [3] (setting [8]), 87% (active); in experiment [3] (at 50.0 µM) it was 98.9% (active); in experiment [4] (setting [7]) it was -3%; in experiment [4] (setting [8]), 83% (active); in experiment [4] (at 50.0 µM), 98.6% (active). The growth inhibition in experiment [5] (setting [7]) was -13%; in experiment [5] (setting [8]), 95% (active); in experiment [5] (at 50.0 µM), 98.7% (active); in experiment [6] (setting [7]), -4%; in experiment [6] (setting [8]), 94% (active); in experiment [6] (at 50.0 µM), 98.4% (active).

On to `COc1ccc(C(=O)CC2(O)C(=O)N(C)c3c(Cl)cc(Cl)cc32)cc1` (stereo not given), for which the growth inhibition in experiment [1] (setting [7]) was -1%; in experiment [1] (setting [8]), 61%; in experiment [1] (at 50.0 µM), 67.6%; in experiment [2] (setting [7]), 3%; in experiment [2] (setting [8]), 56%; in experiment [2] (at 50.0 µM) it was 67.3%. The growth inhibition was 4% in experiment [3] (setting [7]); 63% in experiment [3] (setting [8]); 61.2% in experiment [3] (at 50.0 µM); -2% in experiment [4] (setting [7]); 66% in experiment [4] (setting [8]); 62% in experiment [4] (at 50.0 µM). The growth inhibition in experiment [5] (setting [7]) is -2%; in experiment [5] (setting [8]), 65%; in experiment [5] (at 50.0 µM), 69%; in experiment [6] (setting [7]), -2%; in experiment [6] (setting [8]), 64%; in experiment [6] (at 50.0 µM), 87.2% (active).

In the case of `N=C(N)SC1c2ccccc2-c2cc([N+](=O)[O-])ccc21` (stereo not given), the growth inhibition in experiment [1] (setting [7]) was 29%; in experiment [1] (setting [8]) it was 98% (active); in experiment [1] (at 50.0 µM) it was 97.7% (active); in experiment [2] (setting [7]), 13%; in experiment [2] (setting [8]), 98% (active); in experiment [2] (at 50.0 µM), 98.1% (active). Also, the growth inhibition was 22% in experiment [3] (setting [7]); 98% (active) in experiment [3] (setting [8]); 98.6% (active) in experiment [3] (at 50.0 µM); 14% in experiment [4] (setting [7]); 98% (active) in experiment [4] (setting [8]); 97.8% (active) in experiment [4] (at 50.0 µM). Moreover, the growth inhibition in experiment [5] (setting [7]) is 11%; in experiment [5] (setting [8]), 99% (active); in experiment [5] (at 50.0 µM) it was 98% (active); in experiment [6] (setting [7]) it was 17%; in experiment [6] (setting [8]), 99% (active); in experiment [6] (at 50.0 µM), 98.5% (active).

As for `CCOC(=O)C(NC(=O)C(CO)n1c(-c2ccccc2)c(-c2ccccc2)oc1=O)C(=O)OCC` (stereo not given), the growth inhibition is 7% in experiment [1] (setting [7]); 42% in experiment [1] (setting [8]); 43.6% in experiment [1] (at 50.0 µM); 2% in experiment [2] (setting [7]); 19% in experiment [2] (setting [8]); 26.4% in experiment [2] (at 50.0 µM). Also, the growth inhibition in experiment [3] (setting [7]) was -2%; in experiment [3] (setting [8]), 35%; in experiment [3] (at 50.0 µM), 41.5%; in experiment [4] (setting [7]), -1%; in experiment [4] (setting [8]), 51%; in experiment [4] (at 50.0 µM) it was -1.9%. Moreover, the growth inhibition in experiment [5] (setting [7]) is 1%; in experiment [5] (setting [8]) it was 51%; in experiment [5] (at 50.0 µM), 22.2%; in experiment [6] (setting [7]), 1%; in experiment [6] (setting [8]) it was 20%; in experiment [6] (at 50.0 µM), 53.1%.

For `CN=C(N)N/N=C(\C)c1ccc2c(c1)Cc1cc(/C(C)=N/NC(N)=NC)ccc1-2`, the growth inhibition in experiment [1] (setting [7]) was 63%; in experiment [1] (setting [8]) it was 94% (active); in experiment [1] (at 50.0 µM), 87% (active); in experiment [2] (setting [7]), 53%; in experiment [2] (setting [8]), 96% (active); in experiment [2] (at 50.0 µM), 75.9% (active). Also, the growth inhibition in experiment [3] (setting [7]) is 45%; in experiment [3] (setting [8]), 98% (active); in experiment [3] (at 50.0 µM), 83.2% (active); in experiment [4] (setting [7]) it was 50%; in experiment [4] (setting [8]) it was 95% (active); in experiment [4] (at 50.0 µM), 85.3% (active). The growth inhibition in experiment [5] (setting [7]) is 54%; in experiment [5] (setting [8]), 96% (active); in experiment [5] (at 50.0 µM), 86.1% (active); in experiment [6] (setting [7]), 59%; in experiment [6] (setting [8]), 96% (active); in experiment [6] (at 50.0 µM) it was 86.4% (active).

Regarding `C[CH2][Sn]([CH2]C)([O]C(=O)c1c(F)cccc1F)[O][Sn]([CH2]C)([CH2]C)[O]C(=O)c1c(F)cccc1F`, the growth inhibition is 40% in experiment [1] (setting [7]); 89% (active) in experiment [1] (setting [8]); 81.3% (active) in experiment [1] (at 50.0 µM); 34% in experiment [2] (setting [7]); 95% (active) in experiment [2] (setting [8]); 81.8% (active) in experiment [2] (at 50.0 µM). For the same molecule, the growth inhibition in experiment [3] (setting [7]) was 36%; in experiment [3] (setting [8]) it was 95% (active); in experiment [3] (at 50.0 µM) it was 83.2% (active); in experiment [4] (setting [7]), 28%; in experiment [4] (setting [8]), 84% (active); in experiment [4] (at 50.0 µM), 72.4% (active). The growth inhibition in experiment [5] (setting [7]) is 45%; in experiment [5] (setting [8]), 72% (active); in experiment [5] (at 50.0 µM), 78.5% (active); in experiment [6] (setting [7]), 44%; in experiment [6] (setting [8]), 93% (active); in experiment [6] (at 50.0 µM), 78.2% (active).

Take `OCCOCCO[P+]1(OCCOCCO)n2c3ccc2C(c2ccccc2)=C2C=CC(=N2)C(c2ccccc2)=c2ccc(n21)=C(c1ccccc1)C1=NC(=C3c2ccccc2)C=C1`: the growth inhibition in experiment [1] (setting [7]) was 99% (active); in experiment [1] (setting [8]), 98% (active); in experiment [1] (at 50.0 µM) it was 91.3% (active); in experiment [2] (setting [7]) it was 100% (active); in experiment [2] (setting [8]), 99% (active); in experiment [2] (at 50.0 µM), 92.2% (active). Further, the growth inhibition is 99% (active) in experiment [3] (setting [7]); 98% (active) in experiment [3] (setting [8]); 92% (active) in experiment [3] (at 50.0 µM); 97% (active) in experiment [4] (setting [7]); 99% (active) in experiment [4] (setting [8]); 91.4% (active) in experiment [4] (at 50.0 µM). Further, the growth inhibition in experiment [5] (setting [7]) is 100% (active); in experiment [5] (setting [8]), 99% (active); in experiment [5] (at 50.0 µM), 89% (active); in experiment [6] (setting [7]), 97% (active); in experiment [6] (setting [8]), 98% (active); in experiment [6] (at 50.0 µM), 85.8% (active).

`Cc1cc2cc3c(c(C(=O)O)c2o1)C(=O)c1ccc2ccccc2c1C3`: the growth inhibition is 15% in experiment [1] (setting [7]); 99% (active) in experiment [1] (setting [8]); 98.2% (active) in experiment [1] (at 50.0 µM); 24% in experiment [2] (setting [7]); 99% (active) in experiment [2] (setting [8]); 99.5% (active) in experiment [2] (at 50.0 µM). Also, the growth inhibition in experiment [3] (setting [7]) is 19%; in experiment [3] (setting [8]), 99% (active); in experiment [3] (at 50.0 µM) it was 99.5% (active); in experiment [4] (setting [7]), 14%; in experiment [4] (setting [8]), 99% (active); in experiment [4] (at 50.0 µM), 99.2% (active). Moreover, the growth inhibition was 14% in experiment [5] (setting [7]); 99% (active) in experiment [5] (setting [8]); 99.6% (active) in experiment [5] (at 50.0 µM); 20% in experiment [6] (setting [7]); 99% (active) in experiment [6] (setting [8]); 99.4% (active) in experiment [6] (at 50.0 µM).

Take `Cc1cc(=O)oc2c(C)c3oc(CBr)cc3cc12`: the growth inhibition in experiment [1] (setting [7]) is -11%; in experiment [1] (setting [8]), 79% (active); in experiment [1] (at 50.0 µM), 54.1%; in experiment [2] (setting [7]), 4%; in experiment [2] (setting [8]), 67%; in experiment [2] (at 50.0 µM), 62.7%. The growth inhibition in experiment [3] (setting [7]) is -17%; in experiment [3] (setting [8]) it was 64%; in experiment [3] (at 50.0 µM) it was 69.8%; in experiment [4] (setting [7]), 32%; in experiment [4] (setting [8]), 56%; in experiment [4] (at 50.0 µM), 66.2%. The growth inhibition in experiment [5] (setting [7]) was -4%; in experiment [5] (setting [8]), 67%; in experiment [5] (at 50.0 µM), 65.4%; in experiment [6] (setting [7]), -2%; in experiment [6] (setting [8]), 75% (active); in experiment [6] (at 50.0 µM) it was 63.1%.
